FBPA coupling cs: inhibits coupling enzyme system, counter-screen for aldolase hits; coupling enzyme system counterscreen, AmpLite Red fluorescence; activity change, negative = inhibition, % at 58.2 µM, hits read low; actives 0.67% (n = 290,000); AID 2472; in the data active means activity change below about -30%; further: on the % scale 0 is the no-effect control and ±100 the full control effect
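Coupling enzymes only (glyceraldehyde-3-phosphate) + compound, at 57.5 uM final, 10 min RT; add substrate/coupling/AmpLite Red mix, 20 min RT; fluorescence ex 525/em 598 nm. Actives flag coupling-system interference.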
Giardia kill: Giardia lamblia killing; Giardia lamblia trophozoite viability; activity change, % at 7.66 µM, hits read low; actives 0.15% (n = 340,000); AID 540267; in the data active means activity change below about -80%; inconclusive means between about -30% and that limit;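 further: parasites exposed to compound for two days anaerobically before the ATP read; on the % scale 0 is the no-effect control and ±100 the full control effect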
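Viability, read as ATP luminescence: trophozoites at 100 cells/well, compound added, 48 hrs anaerobic at 37 deg C, then 15-30 min room-temperature development before reading.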
RXFP1 agonist: RXFP1 (human) receptor agonism. AID 2676. Potency, µM (titrated, usually from 57.5 µM), for inactives: top-dose activation, hits mostly activators. actives 0.3% (n = 370,000). Q9HBX9. HEK293T-RXFP1 cAMP TR-FRET, 30 min; response scale: percent of porcine relaxin response, buffer zero; active means well fitted activation curve with a large enough effect; inconclusive means small, poorly fitted or top-dose-only effect; further: potency means the concentration at half of the fitted maximal effect; on the % scale 0 is the no-effect control and ±100 the full control effect; nearly all actives have a fitted effect of over 60% in size
Target sequence (Q9HBX9 whole entry, looked up): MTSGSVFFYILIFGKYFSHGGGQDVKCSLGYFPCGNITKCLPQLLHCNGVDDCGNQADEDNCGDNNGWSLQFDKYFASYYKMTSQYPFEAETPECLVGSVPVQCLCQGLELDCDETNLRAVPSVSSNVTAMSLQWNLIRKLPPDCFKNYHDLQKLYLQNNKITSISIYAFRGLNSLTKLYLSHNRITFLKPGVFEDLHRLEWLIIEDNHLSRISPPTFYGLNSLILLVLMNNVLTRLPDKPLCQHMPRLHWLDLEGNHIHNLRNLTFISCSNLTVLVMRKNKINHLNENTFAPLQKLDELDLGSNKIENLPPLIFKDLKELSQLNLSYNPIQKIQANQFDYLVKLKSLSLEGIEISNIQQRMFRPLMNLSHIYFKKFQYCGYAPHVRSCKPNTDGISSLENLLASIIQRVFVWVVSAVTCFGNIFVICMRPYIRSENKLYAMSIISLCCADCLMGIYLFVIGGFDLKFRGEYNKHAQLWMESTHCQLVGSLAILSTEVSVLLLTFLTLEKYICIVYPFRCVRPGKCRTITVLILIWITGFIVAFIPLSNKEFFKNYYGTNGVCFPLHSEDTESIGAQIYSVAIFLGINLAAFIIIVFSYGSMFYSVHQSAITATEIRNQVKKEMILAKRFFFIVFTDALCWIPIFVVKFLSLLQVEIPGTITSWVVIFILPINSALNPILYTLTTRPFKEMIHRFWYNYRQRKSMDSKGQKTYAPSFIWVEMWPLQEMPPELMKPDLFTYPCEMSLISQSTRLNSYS
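cAMP rise read by TR-FRET after 30 min, 37C compound exposure (up to 58 uM) in RXFP1-transfected HEK293 cells with Ro 20174 present. EC50 from Hill-equation fits, with 29 nM porcine relaxin as 100% and buffer as basal.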
gsp antagonist: antagonizes gsp, the McCune-Albright syndrome mutation | gsp-mutant cells, cAMP HTRF, 30 min | Potency, µM (top dose mostly 76.9 µM), for inactives: at the top dose activity change, negative = inhibition, usual class: inhibitors | actives 0.4% (n = 340,000) | AID 624288; calls by dose curve; cell line not stated here;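 further: intracellular cAMP measured with PDE inhibitor Ro 20-1724 present during compound exposure; potency means the concentration at half of the fitted maximal effect; on the % scale 0 is the no-effect control and ±100 the full control effect; nearly all actives have a fitted effect of over 65% in size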
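HTRF cAMP measurement after 30 min RT detection following 30 min, 37C compound treatment alongside […] (added as 300 uM solution) in G418-selected cells seeded at 2000/well and grown 16–24 h.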
RXFP1 antagonist: antagonists of human relaxin receptor RXFP1; activity change, negative = inhibition, % at 57.5 µM; HEK293-RXFP1, relaxin-stimulated cAMP HTRF, 30 min; stronger effect = lower value; Q9HBX9; AID 1259400; actives 0.59% (n = 350,000);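 active means activity change of -60% or lower, but not beyond a set lower limit; inconclusive means change between -60% and -40%, or beyond the set limit; inactive means change above -40%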; further: on the % scale 0 is the no-effect control and ±100 the full control effect
gsp agonist: activates gsp, the McCune-Albright syndrome mutation | AID 624287 | Potency, µM (highest dose often 76.9 µM), without a hit: top-dose activation (cAMP increase), actives largely listed as activators | actives 0.13% (n = 340,000) | gsp mutant cells, cAMP HTRF, 30 min; active means well fitted activation curve with a large enough effect; inconclusive means small, poorly fitted or top-dose-only effect, or another doubt; inactive means no such curve, though single readings can be large or run the other way; cell line not stated here;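 further: phosphodiesterase inhibitor Ro 20-1724 added with compounds to block cAMP breakdown; potency means the concentration at half of the fitted maximal effect; nearly all actives have a fitted effect of over 60% in size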
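Cells stably selected in G418 were plated at 2000/well, grown 16-24 hr, then given compounds in DMSO with the PDE inhibitor […] (300 uM solution added) for 30 min at 37C; cAMP was read by HTRF.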
The depositor's hits bear a star; ? = inconclusive; . = no result given; ! = a repeat was not active; [ ] = remark or other dose. The list is not random: actives were taken first. Their share in the collection is about 1.6%.

SMILES	FBPA coupling cs	Giardia kill	RXFP1 agonist	gsp antagonist	RXFP1 antagonist	gsp agonist
CCc1cc(C(C)=O)c(O)cc1OCCCCCC(C)(C)c1nn[nH]n1	17	.	.	.	.	.
Cc1cnc(NS(=O)(=O)c2ccc(N)cc2)nc1	.	.	.	.	15	.
O=C(C(Br)=Cc1ccccc1)c1ccccc1	.	-12	.	-8%	-91*	17%
Cc1c(/C=N/Nc2nc3ccccc3[nH]2)c2ccccc2n1C	-4	8	0%	40µM*	-19	6%[15.4 µM]
CC(Sc1ccc2ccccc2n1)C(=O)O (stereo not given)	1	-2	11µM*	16%	48	133%[15.4 µM]
COc1ccc2cc3[n+](cc2c1OC)CCc1cc2c(cc1-3)OCO2	-36*!	-3	-1%	-19%	-5	.
N#C/C(=C1\C(=O)Nc2c(Cl)cc(Cl)cc21)c1nnc2n1CCCCC2	-38*	-27	-1%	5%	8	10%
COc1ccc(Oc2c(O)c3ccccc3n(C)c2=O)cc1	9	-2	3%	32µM*	-11	-3%
C[C@H](CO)N1C[C@H](C)[C@@H](CN(C)C(=O)Nc2ccc(F)cc2)Oc2ncc(-c3ccc(F)cc3)cc2C1=O	.	.	.	.	12	-32%
CCN(c1ccccc1)c1nnc(NC(=O)Nc2ccccc2F)s1	.	.	-4%	.	-9	.
c1ccc(CC2CCN(C3=Nc4cccc5cccc3c45)CC2)cc1	-6	-13	0%	?	-11	4%
O=C(O)c1ccccc1NC(=O)c1ccccc1Nc1ccccc1	11	10	0%	32µM*	-14	-8%
Cc1noc(C)c1S(=O)(=O)NCCc1csc2nc(-c3ccc(F)cc3)nn12	.	.	2%	.	-20	.
O=C(Nc1ccc2c(c1)nc1n2CCN(C2CCCCC2)C1)NC1CCCCC1	-32*	.	1%	.	.	.
COC(=O)c1ccccc1-c1ccc(C(c2c(C)[nH][nH]c2=O)c2c(C)[nH][nH]c2=O)o1	-1	7	2%	4%	-5	38%[15.4 µM]
CCC1CN(C(=O)N2CCC(C(=O)Nc3ccccc3F)CC2)c2ccccc2O1 (stereo not given)	.	25	1%	-2%	28	28%
Oc1ccccc1CNc1cnc2ccccc2c1	0	3	0%	?	-6	14%
O=C(NCC(O)CO)c1c(I)c(C(=O)NCC(O)CO)c(I)c(N(CCO)C(=O)CO)c1I (stereo not given)	.	.	.	.	4	.
O=C(c1ccc(N2CCCC2)c([N+](=O)[O-])c1)N1CCN(S(=O)(=O)c2ccc(Cl)cc2)CC1	.	-5	0%	-5%	-64*	-5%[15.4 µM]
CCCCn1c(Oc2cccc(C(=O)OC)c2)nc2c1c(=O)n(C)c(=O)n2C	.	.	8%	.	-6	.
CC(C(=O)OCC(=O)N1CCN(c2ccccc2)CC1)N1C(=O)c2ccccc2C1=O (stereo not given)	.	-2	0%	-3%	26	-4%
Cc1ccc(CNC(=O)C2CCN(S(=O)(=O)c3c(C)noc3/C=C/N(C)C)CC2)cc1	.	-26	0%	-8%	-64*	-20%
CCOC(=O)N1CCN(C(=O)CSCC(=O)Nc2nc(-c3ccc(OC)cc3)cs2)CC1	0	-7	0%	28µM*	-3	-1%
COc1ccc(S(=O)(=O)NCCCn2ccnc2)cc1C(C)(C)C	1	-15	0%	2%	-29	-51%
C=CCc1cc(Cl)ccc1OCCOCCNC(C)CC (stereo not given)	1	-1	-3%	6%	?	4%[15.4 µM]
SMILES	FBPA coupling cs	Giardia kill	RXFP1 agonist	gsp antagonist	RXFP1 antagonist	gsp agonist
Cc1c(C(=O)N(C)C)sc2c1c(=O)n(-c1ccc(Cl)c(Cl)c1)c(=O)n2CC(=O)Nc1ccc(Br)cc1F	.	1	3%	.	.	.
Cn1c(/C(C#N)=C(\O)c2ccc([N+](=O)[O-])s2)nc2ccccc21	-1	-86*	1%	8%	14	10%[15.4 µM]
CCOc1cc2c(C#N)c(N(CC)CC)nc(N)c2c(N)n1	.	13	.	15%	.	24%
CCOc1cc2c(C#N)c(N3CCOCC3)nc(N)c2c(N)n1	-48*	-13	13%	5%	28	?
CCOc1ccccc1C(=O)Nc1ccc(S(=O)(=O)N(Cc2ccccc2)c2ccccc2)cc1	.	.	4%	.	4	.
CC(=O)OC[C@@H]1O[C@H](CCO/N=C(\C)CCN2CCCCc3nc(C)c(C)cc32)C=C[C@@H]1OC(C)=O	1	.	.	.	.	.
Cc1ccc(NC(=O)Cn2c(=O)n(CCCCCC(=O)NCc3ccc(F)cc3)c(=O)c3sccc32)c(C)c1	.	.	26%	.	6	.
CNCCN(C)c1nc(-c2cccs2)nc2ccccc12	.	8	.	.	.	.
Clc1ccccc1CNc1nc2ccccc2c2nc(-c3cccnc3)nn12	.	.	0%	.	.	.
CCOC(=O)C1=C(C)N=c2s/c(=C/c3cccc([N+](=O)[O-])c3O)c(=O)n2C1c1ccc(OC)cc1OC (stereo not given)	3	-80*	-1%	-29%	-1	-65%
CCOC(=O)c1c(NC(=O)c2cc3nc(-c4ccc(Br)cc4)cc(C(F)(F)F)n3n2)sc(C(C)=O)c1C	.	.	0%	.	3	.
CC(=O)/C=C1/C(=O)Nc2ccccc21	1	6	-1%	-27%	-73*	-5%
Cc1cccc2sc(N(CCCN(C)C)C(=O)CCc3ccccc3)nc12	6	8	-1%	12%	-85*	-16%
COc1cc(CNc2ccc3[nH]c(=O)[nH]c3c2)cc(Cl)c1OCC(=O)NC(C)(C)C	-44*	14	1%	-16%	3	-27%
CC(NCC(=O)NC(=O)NC1CCCC1)c1ccc(Cl)cc1Cl (stereo not given)	.	5	-2%	10%	-63*	9%

Assay outcomes from PubChem BioAssay.
